The source of these data is PubChem BioAssay (EPA / NIEHS).

Results filed as inconclusive are left out. Active and inactive are the calls of the source. How the source made its calls, unless noted: active means hit-call score of the fitted dose curve at least 0.9, where 1 is the maximum; inconclusive means response in the unintended direction; inactive means score below 0.9.

The term AC50 denotes the concentration giving half of the maximal activity seen.

The nature of assay [1]: CEETOX_H295R_MTT_cell_viability: Viability Assessment in the CeeTox HT-H295R MTT Assay (AID 2283718; active means hit-call score of the fitted dose curve at least 0.9, where 1 is the maximum; inactive means score below 0.9;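 on AC50: curve fitted both ways so AC50 may mark viability loss or gain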). In a few lines:
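Human H295R adrenal cells, prestimulated 48 h with 10 uM forskolin, were exposed 48 h to chemicals in 0.1% DMSO. Viability was measured in the same wells by MTT (0.5 mg/ml, 4 h, 37 C), absorbance 570/650 nm, as percent of controls.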

Assay [2] can be described thus: Tanguay_ZF_120hpf_ActivityScore_legacy: (Legacy) Oregon State University Tanguay Lab 120 Hour Post-fertilization zebrafish Assay Score for Activity (AID 2283742).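 On AC50: dechorionated Tropical 5D wild-type zebrafish embryos held singly per well.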 In a few lines:
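Dechorionated 5D embryos, one per well, static exposure 6–120 hpf, 28C, sealed and dark; final DMSO 0.64% (vol/vol). Brightfield binary scoring of mortality plus 18 endpoints; gain-of-signal fit versus DMSO baseline.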

The nature of assay [3]: ACEA_AR_antagonist_AUC_viability: ACEA Biosciences xCELLigence Real-Time Cell Analysis on Androgen Receptor Antagonism for Viability (AID 2283776).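 Further: area under impedance growth curve at 80 h after dosing as viability; hits lower the growth signal relative to DMSO meaning cytotoxicity.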 The method in brief:
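22Rv1 human prostate cancer cells were seeded on electrode plates, monitored overnight, then exposed to eight 1:4 dilutions from 100 uM final. Impedance-based growth kinetics at 80 h gave an AUC viability endpoint normalized to DMSO.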

Assay [4] is described as follows: ACEA_AR_agonist_AUC_viability: ACEA Biosciences xCELLigence Real-Time Cell Analysis on Androgen Receptor Agonism for Viability (AID 2283775).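 On AC50: viability read 80 hours after compound addition.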 The method in brief:
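Viability endpoint from xCELLigence impedance in 22Rv1 prostate cells at 80 h. Eight-point series, 100 uM maximum final.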

Assay [5] is described as follows: STM_H9_OrnithineISnorm_perc: Stemina devTOX quickPredict H9 human embryonic stem cell (hESC)-based Assay for Ornithine (ORN) Metabolite Biomarker, Normalized (AID 2283712; active means hit-call score of the fitted dose curve at least 0.9, where 1 is the maximum; inactive means score below 0.9;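 further: ornithine released into spent medium during last day measured by mass spectrometry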). In a few lines: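 UPLC-HRMS readout: endogenous ornithine EIC area / 13C-ORN internal standard, then % of 0.1% DMSO median. H9 hESCs (pluripotent), 72h exposure, re-dosed with fresh media q24h; last 24-h spent media, deproteinized in 40% acetonitrile.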

Assay [6] can be described thus: ArunA_CellTiter_hNP: Viability Assessment in the ArunA Biomedical's Oris Neural Crest (hNC) Cell Migration Assay (AID 2283753). The method in brief:
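Viability read with CellTiter 96 Aqueous One after 72 h chemical exposure of human hNP1 neuroprogenitors, which were plated on Matrigel in LIF/bFGF medium 16 h beforehand. Endpoint fitted in positive direction relative to DMSO.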

Assay [7] is described as follows: ArunA_Migration_hNP: ArunA Biomedical's Oris Neuroprogenitor (hNP) Cell Migration Assay (AID 2283754). The method in brief:
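Readout is calcein-AM fluorescence (ex494/em517) of cells migrating into the detection zone, relative to DMSO. hNP1 cells (H9-derived) grown on Matrigel behind stoppers 16 h, then stoppers pulled and chemical applied 72 h; cytochalasin D as control.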

Assay [8] in a line: ArunA_Migration_hNC: ArunA Biomedical's Oris Neural Crest (hNC) Cell Migration Assay (AID 2283755). The method in brief:
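Calcein-AM fluorescence (ex494 nm/em 517 nm) in the stopper-defined detection zone quantifies migration of hNC cells after 72 h chemical exposure; 60,000 cells/well plated on Matrigel with LIF and bFGF, 16 h pre-incubation. DMSO baseline.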

Assay [9] can be described thus: ArunA_NOG_NucleusCount: ArunA Biomedical's Neurite Outgrowth (NOG) Assay for Nucleus Count (AID 2283756). In a few lines: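 Viable neuron count, from Hoechst nuclei passing size and intensity gates, imaged at 20x on differentiated H9-derived human neurons. Exposure lasted 48 h from seeding; activity was scored relative to DMSO.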
Assay [10] can be described thus: ArunA_NOG_NeuriteLength: ArunA Biomedical's Neurite Outgrowth (NOG) Assay for Neurite Length (AID 2283757). The method in brief: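 Total neurite length per neuron, from traced βIII-tubulin-labelled processes longer than 10 um on viable Hoechst-gated cells, was scored as decrease from DMSO. Cells were hESC (H9)-derived neurons given 48 h chemical exposure immediately after seeding.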

Assay [11] is described as follows: ArunA_NOG_NeuritesPerNeuron: ArunA Biomedical's Neurite Outgrowth (NOG) Assay for Neurites Per Neuron (AID 2283758). In a few lines:
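Differentiated human H9-derived neurons exposed to chemicals for 48 h from seeding, then stained with Hoechst and βIII-tubulin/DyLight 488. Automated imaging counted neurites (processes >10 um) per valid neuron; loss of signal versus DMSO scored.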

Assay [12] in a line: ArunA_NOG_BranchPointsPerNeurite: ArunA Biomedical's Neurite Outgrowth (NOG) Assay for Branch Points Per Neurite (AID 2283759). In a few lines:
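Automated image analysis traced neurites (processes >10 um) from valid cell bodies after Hoechst and βIII-tubulin staining. hNN cells from H9 embryonic stem cells, 48 h exposure. Fitted bidirectionally against DMSO.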

The target of assay [13] is zebrafish Estrogen Receptor (ESR1), esr1 (gene 259252) (UniProt P57717). Kind of assay: ATG_zfER1_XSP1: Attagene TRANS-FACTORIAL Multi-Species (XSP1) HepG2 Assay for zebrafish Estrogen Receptor (ESR1) (AID 2283772). The method in brief: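 HepG2 cells transiently transfected with a GAL4-UAS reporter and chimeric zebrafish ER-Gal4, dosed 24 h with 3 nM 6-alpha-fluorotestosterone present. Reporter mRNA measured by RT-PCR and capillary electrophoresis; gain of signal versus DMSO.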
Sequence of zebrafish Estrogen Receptor (ESR1), esr1 (gene 259252) (P57717 whole entry, looked up, the tested form may be a part): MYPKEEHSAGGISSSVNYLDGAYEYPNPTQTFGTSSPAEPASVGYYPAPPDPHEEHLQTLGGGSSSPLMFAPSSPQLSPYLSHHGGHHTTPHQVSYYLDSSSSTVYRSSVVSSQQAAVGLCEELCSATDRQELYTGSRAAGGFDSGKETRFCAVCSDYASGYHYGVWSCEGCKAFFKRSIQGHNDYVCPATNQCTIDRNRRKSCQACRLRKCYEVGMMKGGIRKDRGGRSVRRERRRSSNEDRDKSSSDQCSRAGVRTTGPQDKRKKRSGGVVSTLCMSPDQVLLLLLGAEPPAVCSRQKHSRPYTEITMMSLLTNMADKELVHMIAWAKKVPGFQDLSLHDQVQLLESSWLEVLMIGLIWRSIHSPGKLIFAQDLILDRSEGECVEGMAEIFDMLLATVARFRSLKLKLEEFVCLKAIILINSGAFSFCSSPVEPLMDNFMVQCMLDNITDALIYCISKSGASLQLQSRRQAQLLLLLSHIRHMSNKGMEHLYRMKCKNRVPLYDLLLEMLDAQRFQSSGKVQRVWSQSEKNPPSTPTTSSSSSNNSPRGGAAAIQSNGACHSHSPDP

In assay [14] the test system is zebrafish Estrogen Receptor (ESR2B), gene 317733. Nature of the assay: ATG_zfER2b_XSP1: Attagene TRANS-FACTORIAL Multi-Species (XSP1) HepG2 Assay for zebrafish Estrogen Receptor (ESR2B) (AID 2283773). The method in brief:
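Multiplexed TRANS format in transfected HepG2 liver cells, chimeric NR-Gal4 from zebrafish ESR2B. 24 h dosing; medium contains 3 nM 6-alpha-fluorotestosterone. mRNA induction by RT-PCR/CE, positive direction vs DMSO.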

Assay [15] has as its system frog Estrogen Receptor (ESR2), gene 100174814. Kind of assay: ATG_frER2_XSP1: Attagene TRANS-FACTORIAL Multi-Species (XSP1) HepG2 Assay for frog Estrogen Receptor (ESR2) (AID 2283774). The method in brief: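 HepG2, transient MRTU transfection (GAL4-UAS reporters, exogenous NR-Gal4 chimeras); 24 h compound exposure; 3 nM 6α-fluorotestosterone co-added; total RNA → RT-PCR → 6-FAM primer extension → HpaI → CE. Positive direction vs DMSO.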

For `O=C1c2c(O)cccc2Cc2cccc(O)c21`, the molecule was classed as inactive in assay [1], in assay [2] and in assay [3].
Take `CC(C)c1cccc(C(C)C)c1NC(=O)NS(=O)(=O)c1cc(C(C)(C)O)co1`: the outcome in assay [2] was inactive. Also, the results for the concentration at half-maximal activity (AC50) in assay [4] and in assay [3] were 28.2 µM (active) and 19 µM (active), respectively.
On to `C/C=C/c1ccc(OC)cc1`, for which the outcome in [2], in assay [4] and in [3] was inactive.
For the molecule `CCOCCOCCO`, the molecule was classed as inactive in assay [2] and in assay [4].
As to `CN(C)C(=O)NC1(c2ccccc2)CCN(CC[C@@]2(c3ccc(F)c(F)c3)CN(C(=O)c3ccccc3)CCO2)CC1`, the outcome in [2] and in assay [3] was inactive. The half-maximal activity concentration (AC50) in assay [4] was 47 µM (active).
As to `C=CCc1ccc(OC)c(OC)c1`, in assay [1], the AC50 is 0.102 µM (active). The result in assay [2] was inactive.
`CC1=C(C)S(=O)(=O)CCS1(=O)=O`: the molecule was called inactive in [1] and in assay [2]. For the same molecule, the values for the AC50 in [4] and in assay [3] were 82.6 µM (active) and 88.8 µM (active), respectively.
Regarding `COC(=O)[C@H]1[C@H]2C[C@@H]3c4[nH]c5cc(OC)ccc5c4CCN3C[C@H]2C[C@@H](OC(=O)c2cc(OC)c(OC)c(OC)c2)[C@@H]1OC`, the result in assay [5], in [2], in assay [7], in assay [9], in [10] and in assay [11] was inactive. The result in assay [12] was inactive. In addition, the AC50 in assay [6] is 81.8 µM (active); in [8], 50 µM (active); in assay [4], 42.2 µM (active); in assay [3], 33 µM (active).
For `CC(=O)O[C@]1(C(C)=O)CC[C@H]2[C@@H]3C=C(Cl)C4=CC(=O)[C@@H]5C[C@@H]5[C@]4(C)[C@H]3CC[C@@]21C`, the molecule was called inactive in assay [1] and in [2]. Besides, the AC50 is 35.6 µM (active) in [13]; 13.1 µM (active) in assay [14]; 18 µM (active) in [15]; 87.1 µM (active) in assay [4]; 0.0607 µM (active) in [3].
In the case of `OCC(CO)n1cnc(-c2ccc(F)cc2)c1-c1ccnc(Oc2ccccc2)n1`, the result in [2] and in [4] was inactive. Besides, the AC50 in assay [3] is 21.1 µM (active).
With `CC(C)COC(=O)CCCCC(=O)OCC(C)C`, the molecule was called inactive in assay [2], in [4] and in assay [3].
`Oc1ccc(O)cc1`: the result in assay [1] was inactive. The AC50 was 2.69 µM (active) in assay [2] and 50 µM (active) in [3].
In the case of `CS(=O)(=O)c1ccc([C@@H](C[C@H]2CCC(=O)C2)C(=O)Nc2cnccn2)cc1Cl`, the molecule was called inactive in [2].
Turning to `CN(C)C(=O)NC1(c2ccccc2)CCN(CCC[C@]2(c3ccc(Cl)c(Cl)c3)CCCN(C(=O)c3ccccc3)C2)CC1`, the result in assay [1] and in assay [2] was inactive. The concentration at half-maximal activity (AC50) in [4] is 16.2 µM (active); in assay [3] it was 16.7 µM (active).
On to `CCCCC(CC)COC(=O)CCCCCCCC(=O)OCC(CC)CCCC` (stereo not drawn), for which the result in assay [2], in assay [4] and in assay [3] was inactive.
For `CC(=O)OC1CC(C)OC(C)O1` (stereo not drawn), the call in assay [2] was inactive.
Consider `S=c1[nH]c2ccccc2s1`, for which the molecule was classed as inactive in assay [1] and in assay [3].
Turning to `Oc1ccccc1O`, the molecule was called inactive in [1] and in assay [2]. Moreover, the values for the AC50 in assay [4] and in assay [3] were 18 µM (active) and 28.9 µM (active), respectively.
Consider `COc1ccc(C(=O)Nc2nc3ccccc3c(NCc3ccccc3)c2C#N)cc1`, for which the AC50 in assay [1] is 0.909 µM (active); in assay [4] it was 24 µM (active); in [3], 23.5 µM (active). For the same molecule, the call in assay [2] was inactive.
Turning to `OCC(O)CO`, in assay [2], the molecule was classed as inactive.
Take `CCCC(=O)O`: the molecule was called inactive in [2], in [4] and in assay [3].
Take `O=C1CCCCC1`: the call in [2], in [4] and in assay [3] was inactive.
